The record followed here is PubChem BioAssay (NCATS).

Structures are written as SMILES. Unmarked numbers belong to inactive results. Records with an inconclusive call do not appear. The source made the active and inactive calls. Unless noted, the call rests on the fitted dose curve; in most records, active means well fitted curve in the direction sought with a large enough effect; inconclusive means small, poorly fitted or top-dose-only effect, or another doubt; inactive means no such curve, though single readings can be large; an effect the other way counts as inactive or inconclusive. Some results are limits rather than exact numbers.

Assay [1] is described as follows: Viability counterscreen for antagonist of constitutive androstane receptor (CAR) against the NCATS DSHEA and TCM libraries (AID 1794837).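 Further: compound exposure lasted 24 h before viability reading; 0% is about no effect.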 In outline:
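HepG2-CYP2B6-hCAR cells, 2,500/well, were exposed 24 hr at 37C to substances together with 48 uM CITCO (final). Viability was read as CellTiter-Fluor fluorescence (Ex/Em 405/540 nm) after 1 hr.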
(In general: Counterscreens check selectivity or assay interference.)

Assay [2] is described as follows: Viability counterscreen for agonist of constitutive androstane receptor (CAR) against the NCATS DSHEA and TCM libraries (AID 1794838).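 Further: HepG2 cells with CYP2B6 reporter and hCAR plus 0.75 µM PK11195 antagonist; 0% is about no effect.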 In outline: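 HepG2-CYP2B6-hCAR cells (2,500/well) treated 24 h at 37C with compounds plus 0.75 uM PK11195; viability read by CellTiter-Fluor fluorescence, Ex/Em 405/540 nm.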
Assay [3] deals with Nuclear receptor subfamily 1 group I member 3 (Homo sapiens) (UniProt Q14994). Description: Primary qHTS for agonist of constitutive androstane receptor (CAR) against the NCATS DSHEA and TCM libraries (AID 1794839). Further: potency means the concentration at half of the fitted maximal effect. An outline of the steps: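 HepG2-CYP2B6-hCAR cells, 2,500/well, attached 5 h, then dosed with 0.75 µM PK11195 (final) for 24 h at 37 °C. Luciferase luminescence read (ONE-Glo); CellTiter-Fluor viability (Ex/Em 405/540 nm) in same wells; CITCO positive control.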

Assay [4] is described as follows: HepG2 viability counterscreen (readout 2: ATP content) against the NCATS DSHEA and TCM libraries (AID 1794840). Further: 0% is about no effect. An outline of the steps: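 HepG2 cells, 1,000/well, attached ~4 h, then exposed ~24 h at 37C to substances. Protease activity read by fluorescence of 25 uM GF-AFC (Ex/Em 380/510 nm) after 30 min; ATP then by CellTiter-Glo luminescence.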
The target in assay [5] is Cytochrome P450 3A4 (Homo sapiens) (UniProt P08684). The assay is described as follows: qHTS for inhibitors of CYP3A4 against the NCATS DSHEA and TCM libraries (AID 1919971). Further: potency means the concentration at half of the fitted maximal effect.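 On activity change, negative = inhibition: on the % scale 0 is the no-effect control and ±100 the full control effect; inhibition lowers luminescence from luciferin made by CYP3A4.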 An outline of the steps:
(§1)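 Light output from converted D-luciferin reports remaining CYP activity. Compounds preincubate with enzyme and substrate for 15 min; NADPH regeneration (1x final) runs the reaction for 30-45 min.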

Assay [6] concerns the target Cytochrome P450 2D6 (Homo sapiens) (UniProt P10635). Description: qHTS for inhibitors of CYP2D6 against the NCATS DSHEA and TCM libraries (AID 1919972). Further: on the % scale 0 is the no-effect control and ±100 the full control effect. In outline:
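Steps: enzyme plus luciferin substrate dispensed; test substances pinned; 15 min RT; 1x NADPH regenerating solution added, 30–45 min RT protected from light; detection reagent, 30 min RT; luminescence measured. Minus-enzyme wells as background.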
For orientation: In qHTS, concentration-response curves come from the screen itself.

Assay [7] deals with Cytochrome P450 2C9 (Homo sapiens) (UniProt P11712). The assay is described as follows: qHTS for inhibitors of CYP2C9 against the NCATS DSHEA and TCM libraries (AID 1919973). Further: potency means the concentration at half of the fitted maximal effect.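 On activity change, negative = inhibition: luminogenic pro-luciferin CYP2C9 substrate turned into luciferin with NADPH regeneration; on the % scale 0 is the no-effect control and ±100 the full control effect.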 An outline of the steps:
as §1

Assay [8] in a line: KB-3-1 P-gp reporter qHTS against the NCATS DSHEA and TCM libraries (AID 1919975). Further: 0% is about no effect. An outline of the steps:
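Parental KB-3-1 cells, 500 cells/well, in DMEM with 10% FBS, exposed 72 h at 37 C to compounds in concentration-response. Viability read by CellTiter-Glo luminescence after 30 min at room temperature.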

Assay [9] deals with Cytochrome P450 1A2 (Homo sapiens) (UniProt P05177). The assay is described as follows: qHTS for inhibitors of CYPIA2 against the NCATS DSHEA and TCM libraries (AID 1919976). Further: potency means the concentration at half of the fitted maximal effect. An outline of the steps:
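In this quantitative HTS, inhibition of recombinant human CYP1A2 was measured as loss of luciferin-derived luminescence. Turnover ran 30-45 min at RT after NADPH regeneration solution was added.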

Assay [10] deals with Nuclear receptor subfamily 1 group I member 2 (Homo sapiens) (UniProt O75469). Description: Dual reporter qHTS for antagonist of Pregnane X Receptor (hPXR) against the NCATS DSHEA and TCM libraries: Luminescence Readout (AID 1920060).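 Further: HepG2 cells carrying hPXR luciferase reporter stimulated with rifampicin at 2 µM; 0% is about no effect.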 An outline of the steps: (§2)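 In antagonist mode, 2 uM rifampicin was added to hPXR-Luc HepG2 cells alongside test substances, incubated 24 h at 37 C; luminescence gave reporter activity, and CellTiter-Fluor fluorescence (405/540 nm) gave viability.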

Assay [11] is described as follows: Dual reporter qHTS for antagonist of Pregnane X Receptor (hPXR) against the NCATS DSHEA and TCM libraries: Fluorescence Readout (AID 1920061). Further: 0% is about no effect. In outline:
as §2

The target of assay [12] is Cytochrome P450 2C19 (Homo sapiens) (UniProt P33261). Description: qHTS for inhibitors of CYP2C19 against the NCATS DSHEA and TCM libraries (AID 1919974).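 Further: luminescence from luciferin released by CYP2C19 oxidation of a pro-luciferin substrate.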 Further: potency means the concentration at half of the fitted maximal effect. An outline of the steps:
as §1

In assay [13] the target is Nuclear receptor subfamily 1 group I member 2 (Homo sapiens) (UniProt O75469). The assay is described as follows: Dual reporter qHTS for agonist of Pregnane X Receptor (hPXR) against the NCATS DSHEA and TCM libraries: Luminescence readout (AID 1920059). Further: 0% is about no effect. In outline:
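hPXR-LucHepG2 cells in phenol red-free DMEM with 5% charcoal-stripped FBS, 2000 cells/well, attached 5 h, then exposed 24 h at 37C to compounds; rifampicin as positive agonist control (2.8 nM–92 uM). Luciferase luminescence read.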

A short description of assay [14]: qHTS Counterscreen for compound interference against the NCATS DSHEA and TCM libraries (AID 1919978).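 Further: compounds preincubated with 1 µM D-luciferin or buffer before detection reagent; % of control where 0% means no effect.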 Particulars: firefly luciferase detection reagent interference, luminescence. An outline of the steps:
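Firefly luciferase detection reagent was added after compounds (19.5 nM–39.8 uM final) had been incubated 15 min at room temperature with 1 uM D-luciferin or with 100 mM phosphate buffer alone. Luminescence was read after 30 min at room temperature.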

The target of assay [15] is Mitogen-activated protein kinase 10 (Mus musculus) (UniProt Q61831). The assay is described as follows: JNK3 AlphaScreen Assay (AID 530; active means well fitted curve in either direction with a large enough effect, not every such curve was filed as active;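 further: kinase came from lysate of stimulated human HepG2 cells; signal reports phosphorylation of biotinylated GST-cJun 1-79 at Ser73 with 10 µM ATP; on the % scale 0 is the no-effect control and ±100 the full control effect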). An outline of the steps:
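JNK3 came from HepG2 lysates pre-activated with IL-1beta and TNF-alpha and phosphorylated biotinylated GST-cJun (1-79) at 10 uM ATP, pH 7.6, room temperature. Compounds were titrated. AlphaScreen signal used anti-phospho-cJun (Ser73) antibody.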
(In general: In Alpha technology, singlet oxygen from a donor bead excites a nearby acceptor bead.)

Assay [16] in a line: AP1 Signaling Pathway (AID 357; active means well fitted curve in either direction with a large enough effect, not every such curve was filed as active;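 further: ME-180 reporter cells stimulated with EGF at its EC50 level; on the % scale 0 is the no-effect control and ±100 the full control effect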). Particulars: ME-180 (cervical carcinoma) AP-1-bla reporter, EGF-induced, beta-lactamase ratio, 5 h; at 7.69 µM (top of the series) unless noted. In outline:
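AP-1-bla ME-180 cells, Opti-MEM + 0.5% dialyzed FBS, plated overnight 37 °C. Cpd titration + EC50 EGF, 5 h 37 °C. CCF4 2.5 h RT; ex 405, em 460/530 ratio → %activity, AC50.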

The target in assay [17] is Glucocorticoid receptor (Homo sapiens) (UniProt P04150). The assay is described as follows: GR-GFP Redistribution (AID 450;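 active means compounds whose dose series gives a full or clear partial fitted curve of increased nuclear translocation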; further: potency means the concentration at half of the fitted maximal effect). Particulars: U2OS GR-GFP nuclear translocation, laser cytometry, 2 h.
Assay [18] has the same target. Description: GR-EFC Redistribution (AID 451; calls by dose curve; further: potency means the concentration at half of the fitted maximal effect). The note with it: CHO-K1 GR-EFC translocation, beta-gal luminescence, 2 h. An outline of the steps: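 CHO-K1 cells stably expressing nuclear-localized β-gal enzyme acceptor and GR fused C-terminally to the enzyme donor fragment; ligand-driven nuclear translocation restores β-gal by complementation. Compounds titrated up to 46 uM final, 2 h at 37 °C; luminescence read.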

The target of assay [19] is Ubiquitin carboxyl-terminal hydrolase 1 (Homo sapiens) (UniProt O94782). The assay is described as follows: Inhibitors of USP1/UAF1: Pilot qHTS (AID 504865).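 Further: rhodamine fluorescence freed from ubiquitin-rhodamine substrate followed over time; top concentration of the series differs between compounds; on the % scale 0 is the no-effect control and ±100 the full control effect; nearly all actives have a fitted effect of over 35% in size.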 An outline of the steps:
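USP1/UAF1 complex at 1 nM preincubated 15 min at room temperature with compound, then Ub-Rho substrate added at 150 nM final. Fluorescence (480/540 nm) read kinetically in 50 mM HEPES pH 7.8, 0.5 mM EDTA, 1 mM TCEP, 0.1 mg/ml BSA, 0.01% Tween-20.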

Chain of Cytochrome P450 2C19 (Homo sapiens) (P33261 whole entry, looked up): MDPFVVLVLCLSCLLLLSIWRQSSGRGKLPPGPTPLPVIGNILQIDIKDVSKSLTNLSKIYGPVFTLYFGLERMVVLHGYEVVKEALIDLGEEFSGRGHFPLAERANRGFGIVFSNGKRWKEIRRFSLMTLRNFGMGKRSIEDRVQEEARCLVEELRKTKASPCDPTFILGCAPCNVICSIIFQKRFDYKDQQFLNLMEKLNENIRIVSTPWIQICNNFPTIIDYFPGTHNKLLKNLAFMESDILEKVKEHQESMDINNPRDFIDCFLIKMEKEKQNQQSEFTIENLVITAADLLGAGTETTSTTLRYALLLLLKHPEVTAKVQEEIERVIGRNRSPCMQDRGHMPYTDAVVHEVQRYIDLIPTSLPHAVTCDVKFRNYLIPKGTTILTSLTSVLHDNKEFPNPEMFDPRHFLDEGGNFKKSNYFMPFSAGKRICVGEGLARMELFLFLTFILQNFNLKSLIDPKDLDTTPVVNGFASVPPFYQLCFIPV
Chain of Nuclear receptor subfamily 1 group I member 2 (Homo sapiens) (O75469 whole entry, looked up): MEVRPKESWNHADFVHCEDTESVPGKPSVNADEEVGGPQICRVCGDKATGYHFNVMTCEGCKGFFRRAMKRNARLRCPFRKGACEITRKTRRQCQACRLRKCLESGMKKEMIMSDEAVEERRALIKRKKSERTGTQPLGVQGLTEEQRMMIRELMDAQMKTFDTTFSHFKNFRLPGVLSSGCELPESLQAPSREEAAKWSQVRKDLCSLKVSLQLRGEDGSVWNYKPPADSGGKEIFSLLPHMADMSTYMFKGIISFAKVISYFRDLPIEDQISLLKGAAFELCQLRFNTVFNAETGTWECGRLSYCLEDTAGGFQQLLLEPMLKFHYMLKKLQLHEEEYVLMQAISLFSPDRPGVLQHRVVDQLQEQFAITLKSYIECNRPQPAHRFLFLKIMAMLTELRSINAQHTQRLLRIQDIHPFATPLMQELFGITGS
Chain of Cytochrome P450 2D6 (Homo sapiens) (P10635 whole entry, looked up): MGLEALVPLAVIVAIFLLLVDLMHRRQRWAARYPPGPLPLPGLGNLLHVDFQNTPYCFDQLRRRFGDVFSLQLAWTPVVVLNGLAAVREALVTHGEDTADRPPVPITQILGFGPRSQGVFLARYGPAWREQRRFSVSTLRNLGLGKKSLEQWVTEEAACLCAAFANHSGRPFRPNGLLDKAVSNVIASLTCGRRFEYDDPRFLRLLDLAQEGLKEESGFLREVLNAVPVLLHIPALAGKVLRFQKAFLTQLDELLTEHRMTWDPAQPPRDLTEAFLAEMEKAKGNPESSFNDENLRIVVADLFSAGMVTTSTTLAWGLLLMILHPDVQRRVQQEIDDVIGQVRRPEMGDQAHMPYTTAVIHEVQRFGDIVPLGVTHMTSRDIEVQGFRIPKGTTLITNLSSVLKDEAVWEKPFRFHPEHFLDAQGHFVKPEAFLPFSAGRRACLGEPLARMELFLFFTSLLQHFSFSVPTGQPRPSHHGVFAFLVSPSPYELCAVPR
Chain of Cytochrome P450 3A4 (Homo sapiens) (P08684 whole entry, looked up): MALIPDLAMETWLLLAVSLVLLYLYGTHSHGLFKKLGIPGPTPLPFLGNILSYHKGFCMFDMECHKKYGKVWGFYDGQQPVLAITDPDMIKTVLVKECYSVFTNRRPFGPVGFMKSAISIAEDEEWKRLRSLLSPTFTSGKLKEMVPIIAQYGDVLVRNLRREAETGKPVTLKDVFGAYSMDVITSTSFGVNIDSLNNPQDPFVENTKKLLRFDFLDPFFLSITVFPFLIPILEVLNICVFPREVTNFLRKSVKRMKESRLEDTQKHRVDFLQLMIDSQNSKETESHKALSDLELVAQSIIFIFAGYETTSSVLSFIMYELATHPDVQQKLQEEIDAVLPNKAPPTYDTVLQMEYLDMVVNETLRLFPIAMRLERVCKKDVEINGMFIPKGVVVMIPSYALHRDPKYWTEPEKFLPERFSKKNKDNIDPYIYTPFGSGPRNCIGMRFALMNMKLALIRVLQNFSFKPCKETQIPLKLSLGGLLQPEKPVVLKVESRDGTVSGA
Chain of Cytochrome P450 2C9 (Homo sapiens) (P11712 whole entry, looked up): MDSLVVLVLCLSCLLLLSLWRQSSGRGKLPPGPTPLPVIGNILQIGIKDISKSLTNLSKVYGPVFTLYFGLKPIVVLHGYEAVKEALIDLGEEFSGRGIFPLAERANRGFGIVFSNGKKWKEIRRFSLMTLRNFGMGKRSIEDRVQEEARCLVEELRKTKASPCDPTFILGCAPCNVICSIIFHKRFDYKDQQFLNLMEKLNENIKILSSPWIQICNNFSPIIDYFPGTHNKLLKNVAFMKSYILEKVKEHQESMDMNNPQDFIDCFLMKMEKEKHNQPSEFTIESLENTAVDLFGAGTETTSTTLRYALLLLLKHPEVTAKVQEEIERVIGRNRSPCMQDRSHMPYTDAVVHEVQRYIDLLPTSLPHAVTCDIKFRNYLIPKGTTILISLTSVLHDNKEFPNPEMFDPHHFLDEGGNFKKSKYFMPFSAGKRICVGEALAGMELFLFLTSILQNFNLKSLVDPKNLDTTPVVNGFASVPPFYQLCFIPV
Chain of Nuclear receptor subfamily 1 group I member 3 (Homo sapiens) (Q14994 whole entry, looked up): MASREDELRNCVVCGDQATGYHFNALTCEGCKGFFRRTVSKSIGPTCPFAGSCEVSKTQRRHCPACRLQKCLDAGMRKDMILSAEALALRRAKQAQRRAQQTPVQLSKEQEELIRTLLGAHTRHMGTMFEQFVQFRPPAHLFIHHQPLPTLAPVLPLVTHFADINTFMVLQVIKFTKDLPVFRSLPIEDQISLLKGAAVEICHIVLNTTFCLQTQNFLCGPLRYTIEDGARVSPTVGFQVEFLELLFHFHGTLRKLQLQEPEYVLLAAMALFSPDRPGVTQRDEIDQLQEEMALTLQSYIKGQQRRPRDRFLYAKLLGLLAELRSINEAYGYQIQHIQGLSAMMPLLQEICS
Chain of Cytochrome P450 1A2 (Homo sapiens) (P05177 whole entry, looked up): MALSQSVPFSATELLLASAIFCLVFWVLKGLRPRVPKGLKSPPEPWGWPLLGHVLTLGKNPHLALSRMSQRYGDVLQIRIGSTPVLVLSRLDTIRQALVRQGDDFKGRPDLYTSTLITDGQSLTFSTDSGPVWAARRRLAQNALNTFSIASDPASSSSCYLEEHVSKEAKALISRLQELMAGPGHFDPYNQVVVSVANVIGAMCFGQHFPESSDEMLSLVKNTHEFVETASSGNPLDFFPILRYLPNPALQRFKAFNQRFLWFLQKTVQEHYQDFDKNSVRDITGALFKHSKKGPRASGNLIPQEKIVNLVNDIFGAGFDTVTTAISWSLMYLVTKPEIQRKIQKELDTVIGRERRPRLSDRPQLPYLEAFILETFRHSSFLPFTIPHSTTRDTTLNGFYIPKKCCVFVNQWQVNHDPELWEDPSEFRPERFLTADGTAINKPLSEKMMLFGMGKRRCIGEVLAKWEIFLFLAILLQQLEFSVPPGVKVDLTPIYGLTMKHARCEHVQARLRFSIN
Chain of Glucocorticoid receptor (Homo sapiens) (P04150 whole entry, looked up, the tested form may be a part): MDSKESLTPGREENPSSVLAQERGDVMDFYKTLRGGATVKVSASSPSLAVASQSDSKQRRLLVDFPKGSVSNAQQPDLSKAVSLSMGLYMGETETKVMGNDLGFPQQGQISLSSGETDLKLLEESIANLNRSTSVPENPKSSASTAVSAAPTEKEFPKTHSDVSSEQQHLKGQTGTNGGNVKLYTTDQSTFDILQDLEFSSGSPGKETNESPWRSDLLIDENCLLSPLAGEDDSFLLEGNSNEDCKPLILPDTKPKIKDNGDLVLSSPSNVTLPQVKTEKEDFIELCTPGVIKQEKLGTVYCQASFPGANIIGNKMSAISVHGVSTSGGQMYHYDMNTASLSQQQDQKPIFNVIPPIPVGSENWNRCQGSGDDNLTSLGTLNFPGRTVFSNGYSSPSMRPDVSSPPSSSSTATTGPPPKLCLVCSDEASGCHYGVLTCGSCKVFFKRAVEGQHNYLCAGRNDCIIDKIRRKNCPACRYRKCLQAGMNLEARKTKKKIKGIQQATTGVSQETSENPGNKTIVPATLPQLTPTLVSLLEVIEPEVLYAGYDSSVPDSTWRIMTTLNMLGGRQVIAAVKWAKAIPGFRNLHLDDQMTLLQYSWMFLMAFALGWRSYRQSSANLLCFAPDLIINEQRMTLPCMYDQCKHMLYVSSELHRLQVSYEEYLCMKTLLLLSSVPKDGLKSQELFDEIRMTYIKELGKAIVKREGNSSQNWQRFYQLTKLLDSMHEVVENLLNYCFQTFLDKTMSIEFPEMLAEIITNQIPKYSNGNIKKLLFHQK
Chain of Ubiquitin carboxyl-terminal hydrolase 1 (Homo sapiens) (O94782 whole entry, looked up): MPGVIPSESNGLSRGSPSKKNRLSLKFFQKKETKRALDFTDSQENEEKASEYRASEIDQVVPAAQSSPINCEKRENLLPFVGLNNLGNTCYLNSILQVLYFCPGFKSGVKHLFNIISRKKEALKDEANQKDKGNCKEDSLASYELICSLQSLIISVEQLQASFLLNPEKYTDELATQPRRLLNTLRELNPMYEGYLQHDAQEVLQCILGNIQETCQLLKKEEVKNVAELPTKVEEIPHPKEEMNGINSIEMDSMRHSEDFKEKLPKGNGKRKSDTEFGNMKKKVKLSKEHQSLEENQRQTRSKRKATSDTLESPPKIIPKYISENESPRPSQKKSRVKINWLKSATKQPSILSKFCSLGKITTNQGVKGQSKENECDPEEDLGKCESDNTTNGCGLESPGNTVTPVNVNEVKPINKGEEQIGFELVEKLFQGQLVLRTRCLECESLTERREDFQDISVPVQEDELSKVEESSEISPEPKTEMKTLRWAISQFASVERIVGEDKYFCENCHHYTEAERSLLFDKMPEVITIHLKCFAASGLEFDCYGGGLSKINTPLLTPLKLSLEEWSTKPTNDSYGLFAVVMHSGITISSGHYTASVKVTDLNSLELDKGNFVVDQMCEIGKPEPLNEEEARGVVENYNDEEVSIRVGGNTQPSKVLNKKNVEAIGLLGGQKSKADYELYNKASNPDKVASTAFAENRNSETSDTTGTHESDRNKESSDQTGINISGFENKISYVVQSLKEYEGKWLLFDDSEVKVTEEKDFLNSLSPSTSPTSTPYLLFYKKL

Regarding `COc1ccc(/C=C/c2cc(OC)cc(=O)o2)cc1`, the call in assay [1], in assay [2], in assay [4], in assay [8], in [10] and in assay [11] was inactive. Moreover, the Potency in [3] is 14.1 µM (active); in assay [9], 10 µM (active). For the same compound, the Potency result in assay [5], in assay [6] and in assay [7] was “inactive” each time.

Regarding `O=C(OC[C@H]1O[C@@H](OC(=O)c2cc(O)c(O)c(O)c2)[C@H](OC(=O)c2cc(O)c(O)c(O)c2)[C@@H](OC(=O)c2cc(O)c(O)c(O)c2)[C@@H]1O)c1cc(O)c(O)c(O)c1`, the compound was called inactive in assay [1], in assay [2], in assay [4], in [8] and in [11]. For the same compound, the Potency entry in [3] and in [13] was “inactive” throughout. Besides, the figures for the Potency in assay [5], in assay [7] and in assay [12] were 12.6 µM (active), 3.16 µM (active) and 3.98 µM (active), respectively.

Consider `CC(=O)O[C@H]1[C@H](O[C@H]2CC[C@]34C[C@]35CC[C@]3(C)[C@@H]([C@@]6(C)CC[C@@H](C(C)(C)O)O6)[C@@H](O)C[C@@]3(C)[C@@H]5C[C@H](O[C@@H]3O[C@H](CO)[C@@H](O)[C@H](O)[C@H]3O)[C@H]4C2(C)C)OC[C@@H](O)[C@@H]1O`, for which the result in [1], in assay [2], in [4], in assay [8], in assay [10] and in [11] was inactive. Also, the Potency entry in [3], in assay [5], in [6], in assay [7], in assay [12] and in assay [9] was “inactive” each time. Also, the Potency result in assay [13] is “inactive”. The max response in assay [14] was -3.47%.

For the compound `CC(C)[C@H](C)CC[C@@H](C)[C@H]1CC[C@H]2[C@@H]3CC=C4C[C@@H](O)CC[C@]4(C)[C@H]3CC[C@]12C`, the outcome in assay [1], in [2], in [4], in [8], in assay [10] and in assay [11] was inactive. The Potency result in [3], in assay [5], in [6], in assay [7], in assay [12] and in assay [9] was “inactive” throughout. In assay [13], the Potency result was “inactive”. In addition, in assay [14], the max response was 2.09%.

On to `O=C(O)c1ccccc1`, for which the Potency entry in assay [15], in assay [3], in assay [5], in [6], in [7] and in assay [12] was “inactive” in each case. Further, the Potency entry in assay [9] and in [13] was “inactive” in each case. The compound was called inactive in assay [1], in [2], in assay [4], in [8], in assay [10] and in assay [11].

With `CC1(C)C2CCC1(C)C(O)C2` (stereo not given), the call in [1], in [2], in [4], in [8], in [10] and in assay [11] was inactive. Further, the Potency result in assay [3], in [5], in [6], in [7], in [12] and in assay [9] was “inactive” throughout. The Potency result in assay [13] was “inactive”.

`COc1ccc2[nH]cc(CCNc3cc(-c4cccc(C#N)c4)ncn3)c2c1`: the activity change, negative = inhibition in assay [16] was -15.9%. Also, the Potency in assay [17] and in assay [18] was over 46 µM in each case. Besides, the Potency entry in assay [15] and in [19] was “inactive” throughout.

Take `C=C1CC/C=C(/C)CC[C@@H]2[C@@H]1CC2(C)C`: the call in [1], in assay [2], in assay [4], in assay [8], in assay [10] and in assay [11] was inactive. Further, the Potency in assay [3] was 7.08 µM (active); in assay [12] it was 3.55 µM (active); in assay [9] it was 3.55 µM (active). Moreover, the Potency entry in assay [6] and in assay [13] was “inactive” each time. The max response in [14] was 1.11%.

With `CCCCCCCCCC=O`, the result in assay [1], in assay [2], in assay [4], in assay [8], in [10] and in assay [11] was inactive. The Potency entry in [3], in [5], in assay [6], in assay [7], in assay [12] and in [9] was “inactive” in each case. The Potency result in assay [13] was “inactive”. The max response in assay [14] was 0.0179%.

As to `O=c1cc(-c2ccc(O)cc2)oc2cc(O[C@@H]3O[C@H](CO)[C@@H](O)[C@H](O)[C@H]3O[C@@H]3OC[C@](O)(CO)[C@H]3O)cc(O)c12`, the call in assay [1], in [2], in assay [4], in [8], in assay [10] and in assay [11] was inactive. Moreover, the Potency entry in [3], in assay [5], in [6], in assay [9] and in [13] was “inactive” each time. For the same compound, the Potency in [7] was 8.91 µM (active). Further, in [14], the max response was 5.67%.
